Rab9 prom act = Rab9 promoter activation. Potency, µM (titrated, usually from 9.22 µM), inactives show top-dose activation, negative = inhibition, most hits filed as activators. Huh7 Rab9 promoter-luciferase reporter, luminescence, 24 h. AID 485297. actives 2.8% (n = 320,000); also: % of control where 0% means no effect; nearly all actives have a fitted effect of over 60% in size
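Using Huh7 cells stably transfected with Rab9 promoter–luciferase, compounds were incubated 24 h at 37 °C, 5% CO2; luciferase luminescence was read 10 min after reagent addition.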
ELG1 repair inh = blocks ELG1-dependent DNA repair in HEK293T cells; AID 504467; actives 2.3% (n = 330,000); HEK293T ELG1-luciferase reporter, luminescence, 16 h; DNA damage induced by 5-fluorouridine; Potency, µM (highest dose often 46.1 µM), without a hit: top-dose activity change, negative = inhibition, actives largely listed as inhibitors; also: % is scaled to controls: 0 for no effect and ±100 for the full control effect; nearly all actives have a fitted effect of over 55% in size
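Reporter activity after DNA damage by 5-fluorouridine is monitored. Compound-treated cells incubate 16 hr at 37 °C, then ONE-Glo is added for 30 min before luminescence reading.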
FLuc counter = counter-screen for miR-21 project: firefly luciferase inhibitors or activators; purified FLuc, Km substrates, luminescence inhibition; Potency, µM (highest dose often 57.5 µM), for the others: at the top dose activity change, negative = inhibition, most hits filed as inhibitors; AID 588342; actives 6.9% (n = 360,000); P08659;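 also: plate controls were vehicle for no effect and reference inhibitor for full effect; nearly all actives have a fitted effect of over 55% in size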
Target sequence (P08659 whole entry, looked up): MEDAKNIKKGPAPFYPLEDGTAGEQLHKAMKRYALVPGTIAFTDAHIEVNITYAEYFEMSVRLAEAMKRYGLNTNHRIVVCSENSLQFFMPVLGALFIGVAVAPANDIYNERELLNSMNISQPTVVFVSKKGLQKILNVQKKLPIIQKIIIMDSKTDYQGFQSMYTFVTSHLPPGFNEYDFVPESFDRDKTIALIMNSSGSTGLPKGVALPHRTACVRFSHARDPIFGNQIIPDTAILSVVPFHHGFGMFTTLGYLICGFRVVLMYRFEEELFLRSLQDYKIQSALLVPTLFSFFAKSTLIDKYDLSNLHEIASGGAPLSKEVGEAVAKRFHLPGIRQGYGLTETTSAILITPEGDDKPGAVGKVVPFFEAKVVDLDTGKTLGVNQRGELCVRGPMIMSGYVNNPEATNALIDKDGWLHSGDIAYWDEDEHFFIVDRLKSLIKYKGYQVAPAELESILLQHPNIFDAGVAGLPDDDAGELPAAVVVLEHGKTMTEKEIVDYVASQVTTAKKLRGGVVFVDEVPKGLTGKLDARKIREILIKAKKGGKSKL
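Purified P. pyralis luciferase (10nM final) with 10uM D-luciferin and 10uM ATP (Km levels) in 50mM Tris acetate pH 7.5, 10mM Mg acetate, 0.01% Tween-20, 0.05% BSA; qHTS 6-point titration, ~60 µM downward; luminescence read.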
ELG1 genotoxic = induces genotoxicity in HEK293T cells with luciferase-tagged ELG1 | actives 1.3% (n = 330,000) | HEK293T ELG1-luciferase reporter, luminescence, 16 h | AID 504466 | Potency, µM (highest dose often 46 µM), for the others: at the highest dose activity change, positive = activation, most hits filed as activators; also: % of control where 0% means no effect; nearly all actives have a fitted effect of over 60% in size
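Genotoxicity was scored as increased ELG1-luciferase reporter signal, measured by ONE-Glo luminescence (30 min, room temperature). Compound or vehicle exposure of the HEK293T reporter cells lasted 16 hr at 37°C.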
NPC1 prom act = activates the NPC1 promoter | Huh7 NPC1 promoter luciferase reporter, 24 h | actives 2.4% (n = 320,000) | AID 485313 | Potency, µM (titrated, usually from 9.22 µM), without a hit: at the top dose activation, most hits filed as activators; also: % of control where 0% means no effect; nearly all actives have a fitted effect of over 60% in size
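Stable NPC1-promoter luciferase Huh7 line; cpd (DMSO) 24 h, 37 °C, 5% CO2; Amplite luciferase reagent 10 min RT; luminescence readout. qHTS format.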
SMN2 splice enh = enhancers of SMN2 splice variant expression; HEK293 SMN2-luciferase splicing reporter, luminescence, 30-36 h; Potency, µM (top dose mostly 46.1 µM), without a hit: top-dose activity change, positive = activation, hits mostly activators; actives 2.8% (n = 210,000); AID 1458; also: % of control where 0% means no effect; nearly all actives have a fitted effect of over 55% in size
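HEK293 cells carry an SMN2 […]–luciferase reporter in which exon 7 inclusion puts luciferase in frame. Cells were plated 10-12 h before compound addition, then incubated 30-36 h at 37C. ONE-Glo luminescence was read; sodium butyrate at 4.5 mM final served as control.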
An asterisk follows results filed as active; [ ] = another dose, or the depositor's remark. Hits are enriched below; roughly 9.3% of the tested compounds scored in any of these assays. Calls follow the shape of the dose curve; as a rule, active = well fitted curve in the direction sought with a large enough effect; inconclusive = small, poorly fitted or top-dose-only effect, or another doubt; inactive = no such curve, though single readings can be large; an effect the other way counts as inactive or inconclusive. Potency is read from the fitted curve at half-maximal effect.

O=C(CNc1ccccc1)Nc1ccc(F)cc1 was read as Rab9 prom act inconclusive, ELG1 repair inh inconclusive, FLuc counter inconclusive, ELG1 genotoxic inconclusive, NPC1 prom act inconclusive and SMN2 splice enh -6.5%.
O=C(COC(=O)c1ccccn1)Nc1nc(-c2ccccc2)cs1 was read as Rab9 prom act 21.0%, ELG1 repair inh inconclusive, FLuc counter inconclusive, ELG1 genotoxic 23.9% and NPC1 prom act 0.1%.
For S=c1[nH]nc(-c2ccco2)n1/N=C/C=C/c1ccco1 the results were Rab9 prom act -6.8%, ELG1 repair inh -15.5%, FLuc counter -0.3%, ELG1 genotoxic -2.6%, NPC1 prom act -1.2% and SMN2 splice enh 8.0%.
Cc1nn(-c2ccccc2)c(C)c1/C=C/C(=O)OCC(=O)NC1CCS(=O)(=O)C1 (stereo not given) was read as Rab9 prom act 19.2%, ELG1 repair inh inconclusive, FLuc counter 0.9%, ELG1 genotoxic 7.6% and NPC1 prom act 6.2%.
For O=C(CCC(=O)c1cccs1)OCC(=O)c1ccccc1F the results were Rab9 prom act 8.7%, ELG1 repair inh 6.9%, FLuc counter 19µM*, ELG1 genotoxic 3.2% and NPC1 prom act 4.5%.
Screening CC(=O)c1ccc(NS(=O)(=O)c2cnc(N)nc2)cc1 returned FLuc counter -8.9%.
`CCCc1cc(-c2n[nH]c(C)c2-c2ccc(C(=O)OCC)o2)c(O)cc1O` gave Rab9 prom act 0.5%, ELG1 repair inh inconclusive, FLuc counter -1.9%, ELG1 genotoxic -12.5%, NPC1 prom act -3.6% and SMN2 splice enh -17.5%.
For CCc1ccc(/C=C2/SC(=S)N(CCC(=O)Nc3cccc(C(=O)O)c3)C2=O)cc1 the results were Rab9 prom act 25.2%, ELG1 repair inh inconclusive, FLuc counter 2.13µM*, ELG1 genotoxic inconclusive and NPC1 prom act inconclusive.
Cc1ccc(C(=O)Nc2ccc(F)cc2F)o1 was read as Rab9 prom act 21.4%, ELG1 repair inh inconclusive, FLuc counter -19.7%, ELG1 genotoxic -0.7%, NPC1 prom act 10.9% and SMN2 splice enh -7.9%.
For N#C/C(=C\c1ccc(OCC(N)=O)cc1)c1ccccc1 the results were Rab9 prom act 22.2%, ELG1 repair inh inconclusive, FLuc counter 3.79µM*, ELG1 genotoxic inconclusive, NPC1 prom act 24.9% and SMN2 splice enh 23.2%.
`CC(=O)c1cccc(N=Cc2c(O)c3ccccc3oc2=O)c1` gave Rab9 prom act -1.1%, ELG1 repair inh 5.9%, FLuc counter 1.69µM*, ELG1 genotoxic 2.0% and NPC1 prom act -5.3%.
For O=C(Nc1nnc(CCN2CCOCC2)s1)c1ccccc1 the results were Rab9 prom act 19.6%, ELG1 repair inh inconclusive, FLuc counter -22.0%, ELG1 genotoxic inconclusive, NPC1 prom act 17.4% and SMN2 splice enh 8.3%.
Screening O=C1CSC2=NCN(c3ccc4c(c3)OCO4)CN12 returned Rab9 prom act 1.6%, ELG1 repair inh inconclusive, FLuc counter inconclusive, ELG1 genotoxic inconclusive, NPC1 prom act 9.7% and SMN2 splice enh inconclusive.
For C/C(=N\Nc1nc2ccccc2s1)c1ccc(Br)s1 the results were Rab9 prom act 14.6%, ELG1 repair inh -16.4%, FLuc counter 15.1µM*, ELG1 genotoxic -7.6% and NPC1 prom act 26.3%.
Screening COc1ccc(CNC(=O)CCc2nc(-c3ccc(OC)cc3)no2)cc1 returned FLuc counter -4.1% and SMN2 splice enh 21.2%.
